# Results: PMC4336329 (PLoS ONE, 2015)
# Screen size: about 310,000 compounds; about 14,000 (4.5%) showed an effect of 50% or more. Effects have a minus sign here. Many of the other results were omitted from the sample, so strong results are more common in it than they were.
# Molecular target: human ether-à-go-go-related gene (hERG) potassium channel (human, UniProt Q12809)
# Assay: primary screen, population patch clamp on CHO cells stably expressing hERG; higher = less effect of the substance
# 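Further: peak tail current of the secondary pulse compared with the same well before compound.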
# Sequence of human ether-à-go-go-related gene (hERG) potassium channel (Q12809 whole entry, looked up): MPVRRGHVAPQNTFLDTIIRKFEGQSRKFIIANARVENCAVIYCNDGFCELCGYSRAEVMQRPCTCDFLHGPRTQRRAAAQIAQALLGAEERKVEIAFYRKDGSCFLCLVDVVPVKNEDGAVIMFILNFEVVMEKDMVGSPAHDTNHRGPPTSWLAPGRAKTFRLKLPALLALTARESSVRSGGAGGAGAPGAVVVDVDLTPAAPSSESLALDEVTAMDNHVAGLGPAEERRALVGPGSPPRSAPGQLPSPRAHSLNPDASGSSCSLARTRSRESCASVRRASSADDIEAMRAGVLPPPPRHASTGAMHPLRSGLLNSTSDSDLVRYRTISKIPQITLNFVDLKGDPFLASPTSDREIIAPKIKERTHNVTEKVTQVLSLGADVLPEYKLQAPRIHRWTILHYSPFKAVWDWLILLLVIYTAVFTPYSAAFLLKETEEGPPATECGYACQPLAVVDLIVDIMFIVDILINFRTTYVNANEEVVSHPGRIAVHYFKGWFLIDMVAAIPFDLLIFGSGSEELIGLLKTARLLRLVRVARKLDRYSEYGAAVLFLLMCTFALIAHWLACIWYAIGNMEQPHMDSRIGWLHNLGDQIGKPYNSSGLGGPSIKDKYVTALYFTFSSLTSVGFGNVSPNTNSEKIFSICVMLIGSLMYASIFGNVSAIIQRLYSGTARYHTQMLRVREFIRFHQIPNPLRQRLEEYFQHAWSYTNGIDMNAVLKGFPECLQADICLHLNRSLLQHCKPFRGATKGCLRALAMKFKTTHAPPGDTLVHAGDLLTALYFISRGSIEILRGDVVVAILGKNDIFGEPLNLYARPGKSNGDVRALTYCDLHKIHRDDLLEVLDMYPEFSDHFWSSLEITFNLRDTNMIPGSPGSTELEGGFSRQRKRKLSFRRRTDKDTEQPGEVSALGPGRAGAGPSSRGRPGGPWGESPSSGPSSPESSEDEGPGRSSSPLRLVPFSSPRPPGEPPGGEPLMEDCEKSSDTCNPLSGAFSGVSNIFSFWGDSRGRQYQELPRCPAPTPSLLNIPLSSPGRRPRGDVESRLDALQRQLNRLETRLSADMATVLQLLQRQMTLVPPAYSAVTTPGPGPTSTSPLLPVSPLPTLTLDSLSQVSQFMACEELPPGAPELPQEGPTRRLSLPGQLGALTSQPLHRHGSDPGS
row,Compound,"hERG current change (%, negative = inhibition) at 10uM"
1,O=C(NC1CCCCC1)c1cc([N+](=O)[O-])ccc1N1CCOCC1,-13.8%
2,S=C1NCN(Cc2cccnc2)CN1Cc1ccccc1,22.8%
3,CCCSC1=C(C#N)C(c2ccc(O)c(OC)c2)CC(=O)N1 (centres unmarked),-45.1%
4,COc1ccc(Cl)cc1S(=O)(=O)N1CCN=C1Cc1ccccc1,-18.9%
5,COc1ccc(CCC(=O)NCCS(=O)(=O)N2CCN(c3ccccc3)CC2)cc1,-36.6%
6,Cc1c(C)n2c(SCC(=O)N3CCC(C)CC3)nnc2[nH]c1=O,15.3%
7,CCCCN(CC)C(=O)/C=C/c1cccc([N+](=O)[O-])c1,-63.5%
8,O=C(Nc1ccnn1C1CCN(Cc2ccc(O)c(Cl)c2)CC1)C1CCCC1,-33%
9,Cc1ccc(N)c(C(=O)CCCCC(=O)O)c1,7.01%
10,COP(=O)(OC)C(NS(=O)(=O)c1ccccc1)C(Cl)(Cl)Cl (centres unmarked),23.8%
11,COC(=O)CSc1nnc(SCc2ccccc2)s1,7.89%
12,O=c1[nH]ccc2c(O)cccc12,20.1%
13,N#Cc1ccc(CN2CCN(C(=O)c3ccc(S(=O)(=O)N4CCCCCC4)cc3)CC2)cc1,-40.9%
14,CCn1c(SCC(=O)NCCc2ccc(F)cc2)nnc1-c1cccs1,-61.9%
15,O=C(NC1CC1)C1=C[C@@H](c2coc3ccccc3c2=O)C[C@@H](OCCCCO)O1,-23.8%
16,O=C(Cc1ccccc1)N1CCN(S(=O)(=O)c2ccc([N+](=O)[O-])cc2)CC1,-64%
17,COc1cc(C(CC(=O)N2CCCC2)c2c(OC)cc(OC)c3ccc(=O)oc23)cc(OC)c1OC (centres unmarked),2.42%
18,CN1CCN(C(=O)c2cn(-c3ccccc3)nc2-c2cccnc2)CC1,-18.4%
19,Cc1[nH]n(-c2ccc([N+](=O)[O-])cc2)c(=O)c1C=NCCN1CCN(C(=O)c2cccc(F)c2)CC1,-73.4%
20,CC(=O)Oc1ccc(/C=N/NC(=O)C2CCCN2S(=O)(=O)c2ccc(Cl)cc2)cc1 (centres unmarked),-28.1%
21,O=C(COC(=O)c1cc([N+](=O)[O-])ccc1N1CCOCC1)Nc1ncc(Cl)cc1Cl,-29.2%
22,O=C(NCC1CCCO1)c1ccc2c(=O)n(CC3CCCO3)c(=S)[nH]c2c1 (centres unmarked),6.52%
23,Cc1cccc(N2CCN(C(=O)CNC(=O)c3ccccc3)CC2)c1C,-30.6%
24,CC(NC(=O)C[n+]1cccc(Br)c1)c1ccccc1.[Cl-] (centres unmarked),17.6%

row,Compound,"hERG current change (%, negative = inhibition) at 10uM"
1,COC(=O)c1cc(C)sc1NC(=O)CN1CCN(C(=O)c2ccco2)CC1,-30%
2,CC(C)c1ccc(NC(=O)CSc2nc(=O)n(CCCN3CCOCC3)c3c2CCC3)cc1,-51.3%
3,Cn1c(N)c(C(=O)NCc2ccccc2Cl)sc1=S,18%
4,O=C(CSc1ncnc2scc(-c3ccccc3)c12)Nc1ccc(C(=O)O)cc1,8.17%
5,O=C(CSc1n[nH]c(-c2ccncc2)n1)NCCc1ccccc1,13.2%
6,Cl.O=C(CN1CCCCCC1)N1c2ccccc2Sc2ccc(C(F)(F)F)cc21,-1.87%
7,CCn1c(SCC(=O)NCCc2ccc(Cl)cc2)nnc1-c1cccs1,-75.8%
8,Cc1ccccc1-n1nc(C)c2cc(C(=O)NCc3cccnc3)sc21,-31%
9,CN1CCN(c2ccncc2S(=O)(=O)N2CCCCC2)CC1,14.7%
10,COc1ccc(CCNc2ncnc3c2nnn3Cc2ccccc2)cc1,13%
11,COc1cc(C(=O)NNC(=O)CSc2nnc3ccccn23)cc(OC)c1OC,15.4%
12,c1cnc2ccc(C(c3nnnn3C3CCCCC3)N3CCN(C4CCCCC4)CC3)cc2c1 (centres unmarked),-78.8%
13,Cc1cc(C(=O)N2CCN(c3ccc([N+](=O)[O-])cc3)CC2)c(C)o1,-73.5%
14,Cc1ccc(CN2CCCCC2C(=O)Nc2ccc(Oc3cccnc3)cc2)o1 (centres unmarked),-19.4%
15,Nc1cc(-c2ccccc2)ccc1O,22.5%
16,O=C(c1ccc2c(c1)OCCO2)C1CCN(C(=O)c2ccc(F)c(F)c2)CC1,-15.7%
17,CS(=O)(=O)Nc1cccc(C2=NN(C(=O)c3ccco3)C(c3cccs3)C2)c1 (centres unmarked),-59%
18,O=C(Nc1ccccc1)NC1CCN(Cc2nnnn2C2CCCCC2)CC1,-29.2%
19,O=C(COC(=O)/C=C/c1ccc(Cl)cc1Cl)Nc1cc(C(F)(F)F)ccc1N1CCOCC1,8.56%
20,Cc1ccc(SCc2nc3ccccc3n2CC(=O)Nc2ccc(Cl)cc2)cc1,-8.31%
21,O=C(NCc1ccco1)C1CC(c2ccc(Cl)c(Cl)c2)=NO1 (centres unmarked),8.51%
22,COc1ccccc1CNC(=O)c1cc(-c2ccccc2)nn1CC1CC(c2cccnc2)=NO1 (centres unmarked),-71.2%
23,NC(=O)c1oc2ccccc2c1NC(=O)c1ccc(F)cc1,10.9%
24,CC(NCc1cc(Br)ccc1OCC(N)=O)C12CC3CC(CC(C3)C1)C2.Cl (centres unmarked),-55.8%

row,Compound,"hERG current change (%, negative = inhibition) at 10uM"
1,CCNS(=O)(=O)c1ccc(NC(=S)N2CCc3ccccc32)cc1,22.9%
2,COc1cccc(CN2CCN(CC#Cc3ccccc3)CC2CCO)c1 (centres unmarked),-30.6%
3,O=C(C1CC(=O)N(c2ccc(Cl)cc2)C1)N1CCN(Cc2ccc3c(c2)OCO3)CC1 (centres unmarked),-67.7%
4,Cc1ccc(Cn2c(NS(=O)(=O)c3ccccc3)nc3ccccc32)cc1,21.3%
5,COc1cc(C(CCN2CCCC2)c2c(OC)cc(OC)c3c(C)cc(=O)oc23)cc(OC)c1OC (centres unmarked),-75.5%
6,COc1ccccc1/C=C/CN1CCN(Cc2ccc(F)cc2)C(CCO)C1 (centres unmarked),-51%
7,Clc1ccc(-c2nnc(-c3ccc(Br)cc3)c(N3CCSCC3)n2)cc1,-11.9%
8,COc1ccc(C(=O)NC2CC2)cc1OC1CCN(Cc2ccc(F)c(F)c2)CC1,-75.2%
9,O=C(c1cnn(C(=O)c2cccc(S(=O)(=O)N3CCOCC3)c2)c1)c1cc(Cl)cc(Cl)c1O,-44.5%
10,Fc1ccccc1-c1nnc2c3ccccc3nc(N3CCOCC3)n12,-9.92%
11,Cc1ccc(C)c(N2CCN(C(=O)c3ccc4nsnc4c3)CC2)c1,-1.44%
12,CCOC(=O)c1sc(=NC(=O)COc2ccc(Cl)cc2)n(C)c1C,3.44%
13,COc1ccc(C2Nc3ccccc3C(=O)N2Cc2ccccc2)cc1COc1ccccn1 (centres unmarked),-49.4%
14,C=CCNCCOc1c(C)cc(C)cc1Cl.O=C(O)C(=O)O,-21.2%
15,NC(=O)COc1ccc2oc(=O)cc(-c3cc4ccccc4o3)c2c1,7.27%
16,CN(CC(=O)Nc1ccc(N2CCOCC2)cc1)C(=O)c1cc(F)c(F)cc1Cl,-38.3%
17,Clc1cccc(CN2CCCCCC2)c1,12.3%
18,Cc1cc(C)c(S(=O)(=O)N2CCOC2CNC(=O)C(=O)NCCN(C)C)c(C)c1 (centres unmarked),13.1%
19,CSCC[C@H](NC(=O)[C@@H]1Cc2ccccc2CN1)C(=O)Nc1ccc2c(c1)OCCO2,-65.5%
20,O=C(NCC1CCOCC1)c1ccc2nc(Cc3cccc(Cl)c3)oc2c1,-12.8%
21,CC(C)Cn1c(N2CCN(CC(=O)Nc3ccc(Cl)cc3)CC2)nc2ccccc21,-70.5%
22,C=C[C@H]1CN2CC[C@H]1C[C@H]2[C@H](O)c1ccnc2ccccc12,-34%
23,COc1ccc(NC(=O)c2cc(-c3ccc(C)cc3)on2)cc1OC,19.4%
24,CCOC(=O)C1=C(c2ccccc2)NC(N)=NC1c1ccc(OCc2ccc(Cl)cc2)c(OC)c1 (centres unmarked),-36.8%

row,Compound,"hERG current change (%, negative = inhibition) at 10uM"
1,COc1ccc(C(=O)N2CCCC2)cc1,-2.88%
2,O=C(Nc1c(C(=O)N2CCC(N3CCCCC3)CC2)oc2ccccc12)c1c(F)cccc1F,-51.7%
3,COc1ccc(S(=O)(=O)N2CCCC2C(=O)NCc2ccccc2Cl)cc1 (centres unmarked),-12.4%
4,CCC(C)NC(=O)CSc1nc2ccccc2c(=O)n1-c1c(C)n(C)n(-c2ccccc2)c1=O (centres unmarked),1.66%
5,CCOc1ccc(C(=O)Nc2c(C(N)=O)oc3ccccc23)cc1,11.9%
6,O=C(O)c1cc(-c2ccccc2)n(-c2ccc(Cl)cc2Cl)n1,21.5%
7,CCOc1cc(C(=O)NN2CCOCC2)cc(OCC)c1OCC,35.2%
8,O=C(Cn1ccc(NC(=O)OCc2ccccc2)nc1=O)NCCCn1ccnc1,6.72%
9,NC(=O)c1ccc(NC(=O)CNC(=O)c2sc3ccccc3c2Cl)cc1,0.282%
10,COC(=O)C1Cc2c([nH]c3ccccc23)C2(CCN(Cc3ccccc3)CC2)N1 (centres unmarked),-68.2%
11,COc1ccc(OC)c(N2C(=O)NC(=O)C3(Cc4cc(C)ccc4N(C)C3)C2=O)c1 (centres unmarked),-5.52%
12,Cn1c(=O)c2c(ncn2C)n(C)c1=O,10.1%
13,NC(=O)C1CCN(CC(=O)NC(=O)NC2CCCC2)CC1,9.34%
14,CCOC(=O)c1c(C)nc2c(C)cccn12,-6.9%
15,O=C(CC1C(=O)NCCN1CC1CCCCC1)NCc1cc(F)ccc1F (centres unmarked),1.77%
16,Cc1ccc(-n2c(N)c(C(=O)NCc3cccnc3)sc2=S)cc1,23.5%
17,Cn1c(-c2ccccc2)cnc1NCc1cc(Cl)ccc1O,19.9%
18,CC(=O)Nc1ccc(NC(=O)c2cc(S(=O)(=O)N3CCCCC3)ccc2C)cc1,5.45%
19,N#Cc1ccccc1NC(=S)Nc1ccc(F)cc1,16.2%
20,Nc1nnc(SCC(=O)Nc2cccc(S(=O)(=O)N3CCCCC3)c2)s1,-12.8%
21,Cc1ccc(S(=O)(=O)N(c2cccc(C(F)(F)F)c2)C2C=CS(=O)(=O)C2)cc1 (centres unmarked),6.3%
22,CC(NC(=O)COC(=O)/C=C/c1cccc(C(F)(F)F)c1)c1ccccc1 (centres unmarked),15.2%
23,CN(CC(=O)Nc1ccccc1Sc1ccccc1)Cc1nc2ccccc2c(=O)[nH]1,-37.1%
